Screens from PubChem BioAssay.
JMJD2E inh: inhibitors of human JMJD2E histone demethylase; B2RXH2; Potency, µM (top dose mostly 57.1 µM), for the others: top-dose activity change, negative = inhibition, usual class: inhibitors; JMJD2E catalytic domain, FDH-coupled NADH fluorescence (FDH is formaldehyde dehydrogenase); 1.6% of 230,000 active; active means well fitted inhibition curve with a large enough effect, not every such curve was filed as active; inconclusive means small, poorly fitted or top-dose-only effect, or another doubt; inactive means no such curve, though single readings can be large or run the other way;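 further: potency means the concentration at half of the fitted maximal effect; 0% = wells with enzyme and -100% = buffer wells without enzyme; nearly all actives have a fitted effect of over 50% in size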
Target sequence (B2RXH2 1-337 limits assumed): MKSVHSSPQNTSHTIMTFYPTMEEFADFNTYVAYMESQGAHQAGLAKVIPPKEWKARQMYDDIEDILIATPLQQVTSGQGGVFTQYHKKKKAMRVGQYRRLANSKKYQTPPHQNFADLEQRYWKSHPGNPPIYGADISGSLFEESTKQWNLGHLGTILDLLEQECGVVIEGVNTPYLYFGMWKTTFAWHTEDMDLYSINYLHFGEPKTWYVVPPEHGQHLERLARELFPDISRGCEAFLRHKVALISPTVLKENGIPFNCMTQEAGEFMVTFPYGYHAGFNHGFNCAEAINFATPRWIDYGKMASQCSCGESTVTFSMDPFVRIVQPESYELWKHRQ
HTT cytoprotect: protects HTT-Q103 PC12 cells, measured by ATP; PC12 HTT-Q103 induced, cytoprotection, ATP luminescence, 40 h; Potency, µM (highest dose often 56.4 µM), inactives show cytoprotection (ATP increase), actives largely listed as activators; 0.14% of 230,000 active; further: potency means the concentration at half of the fitted maximal effect; % of control where 0% means no effect; nearly all actives have a fitted effect of over 45% in size
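Compounds were screened for protection of PC12 cells against cell death after tebufenozide induction (100 nM final) of mutant Huntingtin exon 1 (Q103) fused to GFP.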
FBPA coupling cs: coupling enzyme interference in Giardia aldolase counter-screen. AID 2472. activity change, negative = inhibition, % at 58.2 µM, hits read low. 0.67% of 290,000 active. coupling enzyme system counterscreen, AmpLite Red fluorescence; in the data active means activity change below about -30%; further: on the % scale 0 is the no-effect control and ±100 the full control effect
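Coupling enzymes only (glyceraldehyde-3-phosphate) + compound, at 57.5 uM final, 10 min RT; add substrate/coupling/AmpLite Red mix, 20 min RT; fluorescence ex 525/em 598 nm. Actives flag coupling-system interference.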
HTT aggregate: reduces HttQ103-GFP aggregates in PC12 cells; AID 1688; PC12 HttQ103-GFP aggregates, Acumen cytometry, 40 h; 1.1% of 220,000 active; Potency, µM (doses to about 46.1 µM), without a hit: at the top dose activity change, negative = inhibition, actives largely listed as inhibitors; further: potency means the concentration at half of the fitted maximal effect; on the % scale 0 is the no-effect control and ±100 the full control effect; nearly all actives have a fitted effect of over 60% in size
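Compounds (qHTS titration) were added to PC12 cells expressing an ecdysone-driven HTT exon 1 Q103–GFP fusion after induction with 100 nM tebufenozide. Aggregate formation was measured as GFP objects in cell lysates.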
TRb-SRC2 inh: TRbeta-SRC2 interaction inhibition. P10828. TRbeta-SRC2 peptide binding, fluorescence polarization; receptor liganded with 1 µM T3. Potency, µM (highest dose often 106 µM), inactives show top-dose activity change, negative = inhibition, most hits filed as inhibitors. 0.065% of 280,000 active;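 further: potency means the concentration at half of the fitted maximal effect; plate controls were bound peptide for no effect and peptide without receptor for full effect; nearly all actives have a fitted effect of over 50% in size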
Target sequence (P10828 whole entry, looked up): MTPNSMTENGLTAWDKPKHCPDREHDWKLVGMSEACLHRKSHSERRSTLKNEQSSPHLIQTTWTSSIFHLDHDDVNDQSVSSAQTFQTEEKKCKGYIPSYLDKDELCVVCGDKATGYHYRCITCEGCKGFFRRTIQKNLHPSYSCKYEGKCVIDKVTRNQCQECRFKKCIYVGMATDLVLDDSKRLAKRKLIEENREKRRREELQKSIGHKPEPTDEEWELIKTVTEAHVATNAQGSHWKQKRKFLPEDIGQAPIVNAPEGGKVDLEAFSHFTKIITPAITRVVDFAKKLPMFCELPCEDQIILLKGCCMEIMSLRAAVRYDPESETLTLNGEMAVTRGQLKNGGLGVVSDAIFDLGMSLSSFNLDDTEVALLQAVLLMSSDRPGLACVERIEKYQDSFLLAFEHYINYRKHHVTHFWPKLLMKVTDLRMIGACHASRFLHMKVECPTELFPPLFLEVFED
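Human TRb LBD (0.6 uM) plus Texas Red-labeled SRC2 peptide (20 nM), 1uM T3, 5% DMSO, 5 hr at ambient temperature. Decreased polarization (555/632 nm) flags inhibition; data normalized to free and bound peptide controls.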
TexasRed fluor: counter-screen for TRb-SRC2 inhibitors: fluorescence interference; TRb/SRC2 Texas Red total fluorescence interference; Potency, µM (titrated, usually from 106 µM), for inactives: at the top dose fluorescence change, negative = quenching; 0.29% of 280,000 active; active means well fitted curve in either direction with a large enough effect; inconclusive means small, poorly fitted or top-dose-only effect; further: potency means the concentration at half of the fitted maximal effect; on the % scale 0 is the no-effect control and ±100 the full control effect
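Human TRβ ligand-binding domain (0.6 uM) and Texas Red SRC2 peptide (20 nM) in Tris buffer with 1 uM T3 and 5% DMSO were incubated with pinned compound for 5 hr at ambient temperature. Total fluorescence was computed as S + 2P (555/632 nm).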
* = called active by the depositor; ! = not active in a repeat; [ ] = dose if it differs, or a comment. Most compounds without a hit are left out; they make up all but 2% or so of the library. Unless noted, the call rests on the fitted dose curve; in most records, active means well fitted curve in the direction sought with a large enough effect; inconclusive means small, poorly fitted or top-dose-only effect, or another doubt; inactive means no such curve, though single readings can be large; an effect the other way counts as inactive or inconclusive.

How did COc1ccc(C(C)(C)C)cc1NC(=O)Nc1ccc2c(c1)OCO2 do in these assays?
JMJD2E inh: -1.8%; HTT cytoprotect: 11.6%[10 µM]; FBPA coupling cs: 0.3; HTT aggregate: 17.8µM*; TRb-SRC2 inh: 1.2%; TexasRed fluor: 1.2%

How did Cc1ccc2cc(CN(Cc3ccc(F)cc3)Cc3nnnn3C3CCCC3)c(=O)[nH]c2c1 do in these assays?
JMJD2E inh: inconclusive; HTT cytoprotect: -5.5%[1.9 µM]; FBPA coupling cs: 1.9; HTT aggregate: 25.1µM*; TRb-SRC2 inh: -1.3%; TexasRed fluor: 2.4%

What do the screens show for `CCCCCCCCCCCCCc1ccccc1`?
TRb-SRC2 inh: -2.7%[201 µM]; TexasRed fluor: -1.0%[201 µM]

How did Cc1cc(C)nc(SCc2ccc(C(=O)N/N=C/c3cccc(O)c3O)cc2)n1 do in these assays?
JMJD2E inh: 3.16µM*; HTT cytoprotect: -35.8%[0.074 µM]; FBPA coupling cs: -26.7; HTT aggregate: -32.1%; TRb-SRC2 inh: 0.1%; TexasRed fluor: 2.7%

What do the screens show for `COc1c(CO)cc(CO)cc(CO)c1=O`?
JMJD2E inh: -11.7%; HTT cytoprotect: -14.0%; FBPA coupling cs: 0.5; TRb-SRC2 inh: 2.4%; TexasRed fluor: -0.1%

What do the screens show for `Cn1c(=O)[nH]c(=O)n(C2CCC(O)CC2)c1=O` (centres undefined)?
TRb-SRC2 inh: -0.2%[201 µM]; TexasRed fluor: -4.6%[201 µM]

How did CCOC(=O)c1oc2cccc(OCC(O)CNC(C)C)c2c1C (centres undefined) do in these assays?
JMJD2E inh: inconclusive; HTT cytoprotect: -28.1%[0.074 µM]; FBPA coupling cs: -75.5*; HTT aggregate: -5.8%; TRb-SRC2 inh: 0.0%; TexasRed fluor: 0.7%

Results for CC(C)=CCC[C@@H](C)[C@H]1CC[C@@]2(C)C3=C(CC[C@]12C)[C@@]1(C)CC[C@H](O)C(C)(C)[C@@H]1CC3 ?
TRb-SRC2 inh: -2.6%[201 µM]; TexasRed fluor: 1.7%[201 µM]

What do the screens show for `C=CCn1c(-c2ccc(OC)cc2)csc1=Nc1c(C)n(C)n(-c2ccccc2)c1=O`?
JMJD2E inh: -2.3%; HTT cytoprotect: inconclusive; FBPA coupling cs: 9.2; HTT aggregate: 0.794µM*; TRb-SRC2 inh: 7.3%; TexasRed fluor: 3.6%

What do the screens show for `COc1ccc(N2C(=O)CS(=O)(=O)C23C(=O)N(Cc2c(F)cccc2Cl)c2ccccc23)cc1` (centres undefined)?
TRb-SRC2 inh: 5.4%; TexasRed fluor: -0.4%

What do the screens show for `COC(=O)C(N)Cc1ccc(Cl)cc1` (centres undefined)?
JMJD2E inh: 9.8%; TRb-SRC2 inh: -6.7%; TexasRed fluor: 0.7%

Results for CCOC(=O)C1(C)/C(=N/Nc2ccccc2)C(=O)C(=O)N1c1ccccc1 (centres undefined) ?
JMJD2E inh: -3.5%; HTT cytoprotect: 4.0%; FBPA coupling cs: 1.7; HTT aggregate: 31.6%; TRb-SRC2 inh: -7.4%; TexasRed fluor: -6.5%

What do the screens show for `CN(C)S(=O)(=O)c1ccc(C(=O)Nc2nc(-c3cc4ccccc4o3)cs2)cc1`?
JMJD2E inh: inconclusive; HTT cytoprotect: 11.4%[10 µM]; FBPA coupling cs: -6.5; HTT aggregate: inconclusive; TRb-SRC2 inh: -8.9%; TexasRed fluor: -2.8%

How did Cc1cc(C)nc(-n2ncc(C#N)c2N)n1 do in these assays?
JMJD2E inh: 5.8%; HTT cytoprotect: 21.3%[10 µM]; FBPA coupling cs: -2.9; HTT aggregate: 6.4%[9.22 µM]; TRb-SRC2 inh: 3.7%; TexasRed fluor: 2.0%

What do the screens show for `CC1CCN(S(=O)(=O)c2cn(CC(=O)Nc3ccc(F)cc3)c(=O)c3ccccc23)CC1`?
TRb-SRC2 inh: 2.1%; TexasRed fluor: -2.0%

What do the screens show for `CCOC(=O)CSC1=C(C#N)C(c2ccc(F)cc2)C(C(C)=O)=C(C)N1` (centres undefined)?
JMJD2E inh: inconclusive; HTT cytoprotect: -48.1%; FBPA coupling cs: -39.3*; HTT aggregate: inconclusive; TRb-SRC2 inh: -12.0%; TexasRed fluor: 0.5%

Results for CC(=O)Nc1ccc(S(=O)(=O)/N=C2\C(=O)c3ccccc3C([O-])=C2n2cc[n+](-c3ccccn3)c2)cc1 ?
JMJD2E inh: -9.0%; HTT cytoprotect: -4.8%[10 µM]; FBPA coupling cs: -38.9*; HTT aggregate: 5.7%[9.22 µM]; TRb-SRC2 inh: -9.0%; TexasRed fluor: -6.2%

What do the screens show for `CCc1cccc(NC(=O)Cn2c(=O)ccc3cc(S(=O)(=O)N4CCC(C)CC4)ccc32)c1`?
TRb-SRC2 inh: -10.3%; TexasRed fluor: 1.6%

How did CCCCn1c(SCC(=O)Nc2cccc(OC)c2)nc2ccc(N3CCOCC3)cc2c1=O do in these assays?
JMJD2E inh: inconclusive; HTT cytoprotect: -15.7%; FBPA coupling cs: -32.5*; HTT aggregate: 13.1%; TRb-SRC2 inh: 1.1%; TexasRed fluor: 1.0%

How did Cc1ccc(F)cc1CNC(=O)c1cc(COc2ccc3ncccc3c2)on1 do in these assays?
JMJD2E inh: 3.5%; HTT cytoprotect: -2.0%; FBPA coupling cs: 0.0; HTT aggregate: 12.6µM*; TRb-SRC2 inh: 5.2%; TexasRed fluor: -0.4%

How did CCCCCCCCCCCC(=O)OC do in these assays?
TRb-SRC2 inh: -1.7%[201 µM]; TexasRed fluor: 1.3%[201 µM]

What do the screens show for `COc1cc2c(cc1OC)C(c1ccc(-c3ccccc3Cl)o1)=NCC2`?
JMJD2E inh: -12.7%; HTT cytoprotect: -40.2%; FBPA coupling cs: -1.7; HTT aggregate: inconclusive; TRb-SRC2 inh: 0.1%; TexasRed fluor: -2.0%

How did O=C(O)C1(C(=O)Nc2ccc(Cl)cc2Cl)CC1 do in these assays?
TRb-SRC2 inh: 0.3%[201 µM]; TexasRed fluor: -0.3%[201 µM]

What do the screens show for `CC[n+]1ccc(/C=C2\Sc3ccccc3N2CCCS(=O)(=O)[O-])c2ccccc21`?
JMJD2E inh: inconclusive; FBPA coupling cs: 1.0; TRb-SRC2 inh: -3.6%; TexasRed fluor: -1.4%

How did CCOC(=O)C1CCC(CN(Cc2ccc(Cl)cc2)S(=O)(=O)c2ccc(F)c(C(=O)Nc3cccc(F)c3)c2)CC1 (centres undefined) do in these assays?
TRb-SRC2 inh: -7.3%; TexasRed fluor: -0.6%

What do the screens show for `O=C(NCc1ccc2c(c1)OCO2)c1ccc(COc2cccc(Cl)c2)o1`?
JMJD2E inh: 2.2%; HTT cytoprotect: -16.0%[10 µM]; FBPA coupling cs: 1.0; HTT aggregate: 28.2µM*; TRb-SRC2 inh: 2.6%; TexasRed fluor: 0.6%

Results for CC1(C)C(=O)NC(=O)N1CO ?
TRb-SRC2 inh: 12.8%[201 µM]; TexasRed fluor: 1.5%[201 µM]

What do the screens show for `O=C(CCC(=O)Nc1ccc(F)cc1)N/N=C/c1cccc(Br)c1`?
FBPA coupling cs: -30.6*
